Assay in all cases: log2 ratio of Biotin-Ahx-Ub-VS probe labelling (fragment/DMSO); higher = less target engagement (more negative = stronger competition), active = hit call of the paper (q ≤ 0.05, log2 ratio ≤ -1)
Holding throughout (settings): compound concentration: 200 uM; treatment time: 3 h

Assay [1] deals with T1, USP19 (UniProt O94966).
T1 sequence (whole entry): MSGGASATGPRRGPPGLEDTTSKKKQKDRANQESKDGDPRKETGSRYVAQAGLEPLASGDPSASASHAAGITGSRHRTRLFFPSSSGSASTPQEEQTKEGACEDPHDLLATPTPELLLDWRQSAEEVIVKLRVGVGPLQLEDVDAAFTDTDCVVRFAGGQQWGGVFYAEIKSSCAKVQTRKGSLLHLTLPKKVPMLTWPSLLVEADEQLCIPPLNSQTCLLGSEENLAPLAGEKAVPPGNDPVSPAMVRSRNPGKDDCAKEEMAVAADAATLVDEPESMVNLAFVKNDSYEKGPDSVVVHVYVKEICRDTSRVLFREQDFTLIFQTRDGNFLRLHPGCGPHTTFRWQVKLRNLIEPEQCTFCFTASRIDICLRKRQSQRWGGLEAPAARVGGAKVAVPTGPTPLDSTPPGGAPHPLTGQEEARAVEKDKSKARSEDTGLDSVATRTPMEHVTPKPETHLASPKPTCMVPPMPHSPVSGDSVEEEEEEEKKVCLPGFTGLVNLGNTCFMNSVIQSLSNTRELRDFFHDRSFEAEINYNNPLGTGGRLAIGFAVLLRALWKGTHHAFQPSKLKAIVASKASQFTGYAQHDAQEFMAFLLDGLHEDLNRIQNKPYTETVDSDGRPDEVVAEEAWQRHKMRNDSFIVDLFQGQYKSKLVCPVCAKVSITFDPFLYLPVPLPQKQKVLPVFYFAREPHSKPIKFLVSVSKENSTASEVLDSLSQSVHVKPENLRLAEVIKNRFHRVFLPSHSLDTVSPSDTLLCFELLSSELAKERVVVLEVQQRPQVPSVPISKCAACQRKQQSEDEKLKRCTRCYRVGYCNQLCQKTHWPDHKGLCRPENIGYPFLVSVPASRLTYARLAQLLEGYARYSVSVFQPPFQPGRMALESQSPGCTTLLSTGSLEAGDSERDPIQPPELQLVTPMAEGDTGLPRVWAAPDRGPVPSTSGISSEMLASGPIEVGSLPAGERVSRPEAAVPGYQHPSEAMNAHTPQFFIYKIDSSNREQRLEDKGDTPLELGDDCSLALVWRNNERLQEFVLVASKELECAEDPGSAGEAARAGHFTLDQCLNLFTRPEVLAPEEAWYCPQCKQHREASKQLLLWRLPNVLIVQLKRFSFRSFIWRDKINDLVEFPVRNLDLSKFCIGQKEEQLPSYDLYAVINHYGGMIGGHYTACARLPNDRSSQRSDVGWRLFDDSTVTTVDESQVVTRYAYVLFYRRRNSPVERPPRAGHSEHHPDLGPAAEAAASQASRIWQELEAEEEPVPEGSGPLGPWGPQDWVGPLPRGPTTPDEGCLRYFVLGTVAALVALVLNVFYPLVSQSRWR
In a few lines: (§1)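 HEK293T lysate in Tris/CHAPS/IGEPAL buffer with protease inhibitors (495 µg per sample) was given fragment at 200 µM or vehicle for 3 h, in triplicate. It then received Biotin-Ahx-Ub-VS at 0.5 µM final for 1 h. Labelled DUBs were NeutrAvidin-enriched, digested with LysC and trypsin, and run by diaPASEF LC-MS/MS. Values are average log2 fragment/vehicle ratios by unpaired t-test on global-median-normalised Spectronaut quantities of proteins with ≥2 unique peptides.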

Assay [2] deals with T2, USP22 (UniProt Q9UPT9).
T2 sequence (whole entry): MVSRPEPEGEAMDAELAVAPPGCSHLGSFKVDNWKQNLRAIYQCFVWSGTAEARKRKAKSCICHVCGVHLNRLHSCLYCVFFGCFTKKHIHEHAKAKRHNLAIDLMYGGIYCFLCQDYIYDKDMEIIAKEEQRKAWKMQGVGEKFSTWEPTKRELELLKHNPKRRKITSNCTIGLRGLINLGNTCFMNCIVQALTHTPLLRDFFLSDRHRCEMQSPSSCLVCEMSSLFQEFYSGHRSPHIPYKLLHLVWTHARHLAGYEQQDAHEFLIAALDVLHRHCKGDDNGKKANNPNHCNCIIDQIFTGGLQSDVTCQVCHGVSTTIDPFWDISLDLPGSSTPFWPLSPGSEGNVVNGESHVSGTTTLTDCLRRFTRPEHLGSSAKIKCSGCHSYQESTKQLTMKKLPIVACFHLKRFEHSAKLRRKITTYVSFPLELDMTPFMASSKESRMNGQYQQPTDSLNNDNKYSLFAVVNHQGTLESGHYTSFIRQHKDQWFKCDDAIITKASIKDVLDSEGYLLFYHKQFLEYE
In a few lines: as §1

Assay [3] deals with USP24 (UniProt Q9UPU5). In a few lines: as §1
USP24, sequence (Q9UPU5 whole entry): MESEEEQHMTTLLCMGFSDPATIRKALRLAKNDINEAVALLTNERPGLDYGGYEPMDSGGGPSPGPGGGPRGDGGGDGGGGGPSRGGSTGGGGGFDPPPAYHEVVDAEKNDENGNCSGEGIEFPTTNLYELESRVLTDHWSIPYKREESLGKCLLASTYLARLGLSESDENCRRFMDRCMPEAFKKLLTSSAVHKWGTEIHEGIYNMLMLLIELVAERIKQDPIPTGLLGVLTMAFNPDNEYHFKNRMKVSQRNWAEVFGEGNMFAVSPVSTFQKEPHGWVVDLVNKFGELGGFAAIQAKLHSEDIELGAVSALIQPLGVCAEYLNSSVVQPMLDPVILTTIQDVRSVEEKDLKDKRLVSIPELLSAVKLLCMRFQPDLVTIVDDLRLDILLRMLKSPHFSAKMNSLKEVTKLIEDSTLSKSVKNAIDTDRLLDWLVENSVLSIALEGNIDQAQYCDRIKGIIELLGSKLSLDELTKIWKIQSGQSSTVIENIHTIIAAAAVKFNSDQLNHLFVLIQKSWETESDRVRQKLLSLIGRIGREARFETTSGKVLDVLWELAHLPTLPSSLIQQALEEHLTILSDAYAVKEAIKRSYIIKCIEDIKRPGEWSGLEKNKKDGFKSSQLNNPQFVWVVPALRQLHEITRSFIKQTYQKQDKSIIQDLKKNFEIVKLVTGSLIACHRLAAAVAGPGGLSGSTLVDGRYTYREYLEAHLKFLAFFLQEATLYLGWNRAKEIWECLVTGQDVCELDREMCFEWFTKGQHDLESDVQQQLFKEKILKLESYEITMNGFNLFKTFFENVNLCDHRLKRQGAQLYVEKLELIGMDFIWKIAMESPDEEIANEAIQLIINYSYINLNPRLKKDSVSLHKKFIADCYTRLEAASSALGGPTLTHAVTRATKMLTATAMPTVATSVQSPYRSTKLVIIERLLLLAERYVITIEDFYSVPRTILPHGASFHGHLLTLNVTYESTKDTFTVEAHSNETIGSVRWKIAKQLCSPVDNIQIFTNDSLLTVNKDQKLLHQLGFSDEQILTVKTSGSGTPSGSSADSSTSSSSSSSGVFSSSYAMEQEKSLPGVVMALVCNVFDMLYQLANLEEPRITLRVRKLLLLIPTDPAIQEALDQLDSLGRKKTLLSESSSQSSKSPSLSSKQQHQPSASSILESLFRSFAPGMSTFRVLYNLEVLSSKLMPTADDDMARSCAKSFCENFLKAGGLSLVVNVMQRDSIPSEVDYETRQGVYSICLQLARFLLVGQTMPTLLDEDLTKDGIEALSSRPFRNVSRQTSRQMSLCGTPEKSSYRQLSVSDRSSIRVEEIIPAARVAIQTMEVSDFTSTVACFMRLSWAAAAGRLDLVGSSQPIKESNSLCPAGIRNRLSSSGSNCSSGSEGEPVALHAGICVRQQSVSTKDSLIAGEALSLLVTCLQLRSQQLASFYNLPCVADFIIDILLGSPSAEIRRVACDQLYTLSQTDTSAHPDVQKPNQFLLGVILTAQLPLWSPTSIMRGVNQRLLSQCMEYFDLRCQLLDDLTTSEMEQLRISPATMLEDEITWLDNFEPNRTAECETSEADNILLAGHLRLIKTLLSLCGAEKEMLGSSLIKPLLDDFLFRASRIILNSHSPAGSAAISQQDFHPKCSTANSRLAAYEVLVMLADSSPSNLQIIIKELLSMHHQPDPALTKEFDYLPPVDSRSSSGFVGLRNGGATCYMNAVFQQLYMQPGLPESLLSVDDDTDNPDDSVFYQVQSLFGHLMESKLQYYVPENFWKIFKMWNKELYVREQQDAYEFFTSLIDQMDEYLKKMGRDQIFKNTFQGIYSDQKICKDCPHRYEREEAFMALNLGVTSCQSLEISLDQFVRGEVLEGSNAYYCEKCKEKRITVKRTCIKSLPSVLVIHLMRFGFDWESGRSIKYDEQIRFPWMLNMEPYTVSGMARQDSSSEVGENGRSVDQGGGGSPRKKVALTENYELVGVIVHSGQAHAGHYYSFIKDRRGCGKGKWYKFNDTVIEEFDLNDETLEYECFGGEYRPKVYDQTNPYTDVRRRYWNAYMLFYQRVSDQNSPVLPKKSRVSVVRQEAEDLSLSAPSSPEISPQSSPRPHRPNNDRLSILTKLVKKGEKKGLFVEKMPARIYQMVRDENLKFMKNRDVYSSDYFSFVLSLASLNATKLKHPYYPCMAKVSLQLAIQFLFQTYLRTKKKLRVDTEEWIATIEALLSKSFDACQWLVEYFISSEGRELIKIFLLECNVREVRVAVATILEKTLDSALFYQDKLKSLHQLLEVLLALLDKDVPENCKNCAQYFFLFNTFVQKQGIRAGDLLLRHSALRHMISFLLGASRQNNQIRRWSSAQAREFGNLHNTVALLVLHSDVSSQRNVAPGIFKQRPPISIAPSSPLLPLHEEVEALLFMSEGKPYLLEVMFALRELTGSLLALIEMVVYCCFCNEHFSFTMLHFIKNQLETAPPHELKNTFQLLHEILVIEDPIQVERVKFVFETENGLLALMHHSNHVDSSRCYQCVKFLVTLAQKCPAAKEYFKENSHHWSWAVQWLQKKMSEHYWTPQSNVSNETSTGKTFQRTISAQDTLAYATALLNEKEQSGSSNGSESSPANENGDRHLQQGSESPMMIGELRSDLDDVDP
Assay [4] addresses T3, USP25 (UniProt Q9UHP3).
T3 sequence (whole entry): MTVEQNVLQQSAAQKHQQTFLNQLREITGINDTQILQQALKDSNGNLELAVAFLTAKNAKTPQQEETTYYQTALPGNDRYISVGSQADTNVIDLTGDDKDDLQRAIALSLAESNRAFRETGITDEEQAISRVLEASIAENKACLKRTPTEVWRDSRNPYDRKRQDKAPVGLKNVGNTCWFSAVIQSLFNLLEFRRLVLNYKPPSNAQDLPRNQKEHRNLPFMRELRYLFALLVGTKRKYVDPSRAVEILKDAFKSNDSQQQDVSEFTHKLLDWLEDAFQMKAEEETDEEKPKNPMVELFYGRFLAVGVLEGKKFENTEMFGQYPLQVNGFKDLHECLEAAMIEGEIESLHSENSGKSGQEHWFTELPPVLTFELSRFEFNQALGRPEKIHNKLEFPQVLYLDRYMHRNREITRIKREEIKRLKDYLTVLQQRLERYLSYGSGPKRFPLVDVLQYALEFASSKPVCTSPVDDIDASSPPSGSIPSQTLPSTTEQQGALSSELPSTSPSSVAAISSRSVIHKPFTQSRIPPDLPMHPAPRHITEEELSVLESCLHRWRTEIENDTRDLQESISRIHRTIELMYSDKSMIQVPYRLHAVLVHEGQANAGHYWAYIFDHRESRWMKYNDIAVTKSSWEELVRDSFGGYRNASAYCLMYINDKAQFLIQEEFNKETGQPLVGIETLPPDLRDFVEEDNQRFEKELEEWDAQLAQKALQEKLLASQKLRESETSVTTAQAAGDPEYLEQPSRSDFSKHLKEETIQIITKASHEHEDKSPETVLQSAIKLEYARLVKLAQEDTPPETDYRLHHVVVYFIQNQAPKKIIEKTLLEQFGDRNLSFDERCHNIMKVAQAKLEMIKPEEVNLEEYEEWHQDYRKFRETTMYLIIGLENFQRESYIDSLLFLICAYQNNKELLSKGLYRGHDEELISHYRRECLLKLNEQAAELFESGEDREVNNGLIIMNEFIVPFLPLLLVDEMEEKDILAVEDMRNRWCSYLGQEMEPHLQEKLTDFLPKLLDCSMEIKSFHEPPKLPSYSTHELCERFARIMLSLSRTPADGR
In a few lines: as §1

The target in assay [5] is T4, USP28 (UniProt Q96RU2).
T4 sequence (whole entry): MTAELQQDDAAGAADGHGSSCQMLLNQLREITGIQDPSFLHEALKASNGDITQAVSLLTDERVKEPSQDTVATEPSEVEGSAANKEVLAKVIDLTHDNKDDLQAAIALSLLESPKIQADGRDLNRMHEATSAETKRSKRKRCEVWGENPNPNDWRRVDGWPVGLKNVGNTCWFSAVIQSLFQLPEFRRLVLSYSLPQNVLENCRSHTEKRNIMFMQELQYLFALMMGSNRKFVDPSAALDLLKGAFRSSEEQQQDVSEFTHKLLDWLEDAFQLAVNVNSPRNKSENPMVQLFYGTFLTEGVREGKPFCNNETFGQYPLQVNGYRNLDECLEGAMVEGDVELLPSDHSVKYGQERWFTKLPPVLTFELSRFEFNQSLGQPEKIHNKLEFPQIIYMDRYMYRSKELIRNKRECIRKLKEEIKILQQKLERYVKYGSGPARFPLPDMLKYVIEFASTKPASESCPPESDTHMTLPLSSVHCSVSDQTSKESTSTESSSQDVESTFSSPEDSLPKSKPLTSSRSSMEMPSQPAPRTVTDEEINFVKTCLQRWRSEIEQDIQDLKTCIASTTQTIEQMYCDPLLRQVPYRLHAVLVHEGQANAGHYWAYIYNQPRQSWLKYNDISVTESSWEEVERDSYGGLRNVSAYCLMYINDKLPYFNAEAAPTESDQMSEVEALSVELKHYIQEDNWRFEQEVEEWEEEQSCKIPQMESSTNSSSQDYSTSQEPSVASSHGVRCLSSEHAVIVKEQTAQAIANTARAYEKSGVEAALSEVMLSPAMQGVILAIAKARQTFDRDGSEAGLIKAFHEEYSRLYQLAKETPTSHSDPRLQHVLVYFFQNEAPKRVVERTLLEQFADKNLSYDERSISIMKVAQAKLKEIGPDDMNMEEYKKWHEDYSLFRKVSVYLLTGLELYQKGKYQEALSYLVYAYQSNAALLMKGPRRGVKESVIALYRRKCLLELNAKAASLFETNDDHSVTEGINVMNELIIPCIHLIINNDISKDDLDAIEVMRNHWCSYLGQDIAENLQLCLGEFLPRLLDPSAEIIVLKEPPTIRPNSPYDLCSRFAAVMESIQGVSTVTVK
In a few lines: as §1

SMILES strings stand for the structures. Unmarked numbers belong to inactive results.

On to `O=C(CCl)N1CCN(c2nc3ccccc3o2)CC1`, for which the “log2 ratio of Biotin-Ahx-Ub-VS probe labelling” value in assay [1] is -0.702; in assay [2], 0.146; in assay [3], -1.3 (active); in assay [4], -0.53; in assay [5], -0.6.

These data come from the supplement of paper PMC11732987, “Enantioselective OTUD7B fragment discovery through chemoproteomics screening and high-throughput optimisation” (Communications Chemistry, 2025).
